Measured values reported in PubChem BioAssay AID651965 (National Center for Advancing Translational Sciences (NCATS), 2013).
About 6,400 (1.9%) of roughly 340,000 compounds were called active. Another 4% or so got no clear call; they are omitted. The sample holds actives, similar compounds and a random draw of the others, so the mix is not that of the screen. Values without a mark were called inactive. The call rests on the fitted dose curve; in most records, active means well fitted falling curve with a large enough effect; inconclusive means small, poorly fitted or top-dose-only effect; inactive means no such curve, though single readings can be large or run the other way.

What follows are molecules tested against ATP-dependent Clp protease proteolytic subunit (Bacillus subtilis (strain 168)) (UniProt P80244) (assay: qHTS Assay for Activators of ClpP). Settings: purified B. subtilis ClpP, FRET peptide cleavage, 20 min; series mostly up to 57.5 µM; activity change, negative = active: at the top concentration.
ATP-dependent Clp protease proteolytic subunit (Bacillus subtilis (strain 168)), sequence (P80244 whole entry, looked up): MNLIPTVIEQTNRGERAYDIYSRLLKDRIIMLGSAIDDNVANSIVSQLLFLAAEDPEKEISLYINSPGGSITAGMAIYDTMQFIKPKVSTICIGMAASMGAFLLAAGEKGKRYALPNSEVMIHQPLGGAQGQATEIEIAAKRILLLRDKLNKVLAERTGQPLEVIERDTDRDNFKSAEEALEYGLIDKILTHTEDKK
How it was run: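 Purified B. subtilis ClpP, 10 microg/mL final in Tris/HCl pH8 with KCl, BSA, glycerol and Tween-20, cleaved an Abz/nitrotyrosine-quenched decapeptide. Fluorescence (ex 320, em 430) was read at 0 and 20 min at room temperature. Delta was normalized to 5.8 microM ADEP and DMSO/no-enzyme controls.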
Further: the source files actives as falling curves though it sought activators and does not explain the sign; nearly all actives have a fitted effect of over 65% in size.
Potency means the concentration at half of the fitted maximal effect.

SMILES | activity change, negative = active [%] | Potency
COc1ccc2c(c1)C(C)=CC(C)(C)N2C(=O)CNCc1ccc2c(c1)OCO2 | 2.1 | 
CC(=O)NC(c1ccccc1)c1nc(-c2ccccc2C)cs1 (centres undefined) | -4.42 | 
OCCc1ccc(NCCc2ccco2)cc1 | -2.59 | 
CCCCCCN1CCN(C2CN(Cc3cn(Cc4ccc(F)cc4)nn3)S(=O)(=O)C2)CC1 (centres undefined) | -3.87 | 
CC(=O)Nc1cc(-c2ccc(N3CCN(C)CC3)cc2)cn2c(-c3ccc(F)cc3)cnc12 | -15 | 
COCCCn1c(C(=O)NC2CCCCC2)cc2c(=O)n3cccc(C)c3nc21 | 3.95 | 
COCCNC(=O)C1(C)CCCN(Cc2cccc(F)c2)C1 (centres undefined) | 0.172 | 
CCCCOCCCNC(=O)C[C@@H]1C[C@@]2(C(=O)OC)CCCCC=C2N(CCC2=CCCCC2)C1=O | 1.12 | 
CCOC(=O)[C@]12CCCC=C1N(CCC1=CCCCC1)C(=O)[C@H](CC(=O)N1CCN(C(=O)c3ccco3)CC1)C2 | -1.83 | 
Cc1cccc(C)c1-n1nnnc1C1(C)CCC(=O)N1CCOc1ccccc1 (centres undefined) | 2.41 | 
CCSC1(SCC)N=C(N)C2(C#N)C(c3ccccc3)NC(C)=CC12C#N (centres undefined) |  | 15.8 µM (active)
Cc1sc2c(c1C)c(=O)n(-c1ccccc1)c(=O)n2CC(=O)NCC1CCCO1 (centres undefined) | 1.34 | 
Cc1ccc(C)c(OCCC(=O)OCC(=O)c2ccc3c(c2)NC(=O)CO3)c1 | -2.42 | 
CCN(CC)CCn1c(N)c(S(=O)(=O)c2ccccc2)c2nc3ccccc3nc21 | 3.65 | 
COc1ccc(C(=O)NNS(=O)(=O)c2ccc(C)cc2)cc1 | -7.98 | 
CCCCC[C@H](C)N1C[C@@H](COCc2ccccc2)Oc2cc(N3CC[C@@H](N(C)C)C3)ccc2S1(=O)=O | -20.4 | 
O=C(CSc1ccccc1)Nc1cccc(S(=O)(=O)N2CCOCC2)c1 | 1 | 
CC1(C(=O)NCc2ccccc2)CSCC(=O)N1CCCn1ccnc1 (centres undefined) | -0.215 | 
Cc1cc(Br)cn2c(Cc3cccc(F)c3)c(-c3cccc(Br)c3)nc12 | -2.7 | 
CSc1ncnc2c1ncn2CCCNCC1CCCCC1 | -2.79 | 
COc1ccccc1CNC(=O)c1cc(-c2cc(F)ccc2OC)n[nH]1 | -5.92 | 
CCCNC(=O)C1(C)CCCN(C(=O)c2cccc(OC(C)=O)c2C)C1 (centres undefined) | -0.0684 | 
COc1ccc(Cl)cc1NC(=O)C(C)N1CCc2ccccc21 (centres undefined) |  | 28.2 µM (active)
Cc1c(-c2cccc(NC(=O)C(C)(C)C)c2)nc2ncccn12 | 4.79 | 
CCOc1ccc(CCNC(=O)c2ccc3c(c2)sc2nc(-c4ccc(F)cc4)cn23)cc1OCC |  | 25.1 µM (active)

SMILES | activity change, negative = active [%] | Potency
O=C(c1ccc(CSc2ccccc2)cc1)N1CCCCCC1 | 3.91 | 
Cc1ccc2[nH]c3c(=O)n(Cc4ccccn4)cnc3c2c1 |  | 31.6 µM (active)
O=[N+]([O-])c1ccc(/C=C/c2ccc3cccnc3c2)cc1 | -3.98 | 
COc1ccc(CSc2nnnn2-c2ccc(C(=O)O)cc2)cc1 | 1.38 | 
CC(CCCc1ccccc1)NC(=O)c1nn(-c2ccc(Cl)cc2)nc1CO (centres undefined) |  | 31.6 µM (active)
CC(C)NC(=O)C1(C)CCCCN1Cc1cccc(C(F)(F)F)c1 (centres undefined) | 1.93 | 
COc1ccc(C(=O)C(OP(=O)(OC)OC)c2ccccc2OC)cc1 (centres undefined) | -1.26 | 
O=C(NCc1ccc(F)cc1)c1ccc2nc(N3CCCCC3)sc2c1 |  | 35.5 µM (active)
COc1cccc(CNc2nc(NCc3cccs3)nc3ccsc23)c1 | -17.3 | 
CC(=O)c1ccc[n+](C(C)CCC(C)[n+]2cccc(C(C)=O)c2)c1 (centres undefined) | -0.892 | 
CCC(C)N(c1ccc(/C=C/c2ccnc3ccccc23)cc1)C(C)CC (centres undefined) | -0.824 | 
NS(=O)(=O)c1ccc(NC(=O)CSc2nnc3c(n2)[nH]c2ccccc23)cc1 | 1.35 | 
COc1ccc(C2CC(c3cccs3)=NN2C(=O)COC(=O)c2cc3ccccc3cc2O)cc1OC (centres undefined) | -1.29 | 
O=C(CSc1nc2c(cnn2-c2ccc(F)cc2)c(=O)[nH]1)N1CCCCCC1 | -2.99 | 
Cc1nc2c(c(C)nn2-c2ccccc2)c(C)c1C | -0.788 | 
COc1cccc2c(O)cc(=O)n(C)c12 |  | 35.5 µM (active)
O=C1[C@H]2[C@@H](c3ccc(C(F)(F)F)cc3)N[C@]3(CCCN(Cc4ccc(Cl)cc4)C3=O)[C@H]2C(=O)N1Cc1ccccc1 | 1.88 | 
CCCCC(O)C1=C[N+](=O)CC=C1 (centres undefined) | -4.82 | 
Cc1cc(=O)oc2ccc(OCC(=O)O)cc12 |  | 31.6 µM (active)
O=C(Nc1ccc(-c2nnc(-c3ccccc3)o2)cc1)C1CCCO1 (centres undefined) |  | 12.6 µM (active)
Cc1ccc(-c2ccc(=O)n(Cc3ccc(F)cc3Cl)n2)cc1 | 0.44 | 
CCCc1ccc(S(=O)(=O)N2CCN(C(=O)c3cc(C)on3)CC2)cc1 | -10.5 | 
O=C(NCc1ccccc1)C(c1ccc(F)cc1)N1CCN(C(=O)C2CCCO2)CC1 (centres undefined) | -1.43 | 
COc1cccc(NC(=O)C2(C)CCN2C(=O)CCC2CCCC2)c1 (centres undefined) | -0.927 | 
C[C@H]1CN([C@@H](C)CO)C(=O)CCCn2nncc2CO[C@@H]1CN(C)Cc1ccc(Oc2ccccc2)cc1 | -1.47 | 

SMILES | activity change, negative = active [%] | Potency
COc1cccc(CN2CCC(C(=O)NC(c3ccc4c(c3)OCO4)c3ccccn3)CC2)c1 (centres undefined) | -0.188 | 
O=C(Nc1ccccc1-c1nnn(CC(=O)N2CCN(c3ccccc3)CC2)n1)c1cccs1 | -19.7 | 
NCCCNC(=S)NCCCN(Cc1ccc(Cl)cc1)c1ccc(Br)cn1 | -0.884 | 
O=C(Nc1ccccc1)c1ccc(NC(=O)c2cccs2)cc1 | -22.6 | 
Cc1ccc(N(CCC(=O)O)S(=O)(=O)c2cccc(C(F)(F)F)c2)cc1 |  | 31.6 µM (active)
CCCNC(=O)C1(C)CCCN(Cc2cccc(C(F)(F)F)c2)C1 (centres undefined) | 2.87 | 
O=C(Cn1c(-c2ccccn2)nc2ccccc21)NCCN1CCOCC1 |  | 28.2 µM (active)
O=C(COc1ccccc1Cl)N1N=C(c2cccs2)CC1c1ccco1 (centres undefined) | 4.14 | 
O=C(COc1coc(CN2CCN(c3ccccc3F)CC2)cc1=O)N1CCc2ccccc21 | -1.27 | 
Cc1ccccc1NC(=S)N(CCCN1CCOCC1)Cc1cccs1 |  | 28.2 µM (active)
CC(=O)N1Cc2cc(C(=O)NCc3cccc(F)c3)nc(-c3cccc(C4=CCCC4)c3)c2[C@H]1CCO | -3.63 | 
COc1ccc(-c2cn[nH]c2-c2ccc(OC)cc2)cc1 | -8.81 | 
Cc1cccc(N(CC(=O)Nc2ccc(-c3nc4ccc(C)cc4s3)cc2)S(C)(=O)=O)c1 |  | 15.8 µM (active)
COc1ccc(C2=Nc3ccccc3NC(=O)C2N(C(=O)c2cc3ccccc3[nH]2)c2ccccc2)cc1 (centres undefined) | -17.4 | 
O=C(COc1coc(CN2CCN(c3ccccc3)CC2)cc1=O)Nc1ccccc1F | 76.5 | 
COc1c(C)cc(C(O)c2ncc(-c3cccc(C(F)(F)F)c3)[nH]2)cc1C (centres undefined) | -7.79 | 
CC(=O)Nc1ccc(NC(=O)COc2ccc(-c3ccccc3)cc2)cc1 | 0.862 | 
O=C(Nc1cc(C(F)(F)F)ccc1Cl)c1nc2ccccc2nc1N1CCCCC1 | 0.902 | 
C=CCOc1ccc(/C=C/C(=O)OCC(=O)NCC2CCCO2)cc1 (centres undefined) | 3.23 | 
COc1ccc(/C=N/NC(=O)c2ccc(Cl)cc2)cc1COC(C)=O |  | 25.1 µM (active)
Nc1ncnc2c1ncn2[C@@H]1O[C@H](C(=O)N2CCSC2)[C@@H](O)[C@H]1O | 0.957 | 
CCOC(=O)N1CCN(C(c2ccnc3ccccc23)c2nnnn2-c2c(C)cccc2C)CC1 (centres undefined) | 1.38 | 
C=CCn1c(-c2ccc(Cl)cc2)ccc(C#N)c1=O |  | 28.2 µM (active)
O=C(/C=C/c1ccc(Cl)cc1)Nc1ccc(Br)cn1 |  | 25.1 µM (active)
O=S(=O)(c1ccc(F)cc1)n1ccc(-c2cnc(-c3ccccc3)s2)n1 |  | 20 µM (active)

SMILES | activity change, negative = active [%] | Potency
CCOC(=O)c1cc(C)nc(S(C)(=O)=O)c1C#N | -4.23 | 
Cc1cccc(NC(=S)Nc2ccc3cn[nH]c3c2)c1 |  | 22.4 µM (active)
COc1nc(NCc2ccc(Cl)cc2)nc(OC)n1 | -1.49 | 
COc1ccc(-c2cc(C(=O)NCCCN3CCCC3=O)c3ccccc3n2)cc1OC | -6.41 | 
COC(=O)Cc1ccc(NC(=S)NCc2ccccc2)cc1 | -1.76 | 
CCc1cccc(CC)c1NC(=S)Nc1ccc2cn[nH]c2c1 | -18.4 | 
CC(C)C1C(=O)N(Cc2cn(CCC3OCCO3)nn2)CCS(=O)(=O)N1Cc1ccc(-c2ccccc2C(F)(F)F)cc1 (centres undefined) | 1.59 | 
COc1ccc(NC(=O)c2sc(=O)n(Cc3ccc(S(=O)(=O)N(C)C)cc3)c2C)cc1 | 0.336 | 
CCOC(=O)CSC1=Nc2ccccc2C2=NC(CCC(=O)NCc3ccc(F)cc3)C(=O)N12 (centres undefined) | 4.54 | 
CC(=O)Nc1ccc(NC(=O)CN2CCCC(C)C2)c(Cl)c1 (centres undefined) | -3.9 | 
FC(F)(F)c1cccc(-c2nc3ccccc3n2C(c2ccccc2)c2nc3ccccc3[nH]2)c1 (centres undefined) | 4.78 | 
Cc1cc(-c2ccccc2)n2nc(-c3ccccc3)cc2n1 | -12 | 
COc1ccc(OCCCn2c(C)nc3cc(C)c(C)cc32)cc1 | 1 | 
O=S1(=O)CC(N2CCSCC2)CN1Cc1cn(Cc2cccc(Cl)c2)nn1 (centres undefined) | 1.24 | 
CCCCN1C(=O)C(CC(=O)NCc2cccs2)CC(C(=O)N2CCCCCC2)=C1C (centres undefined) | 2.09 | 
CN(Cc1ccccc1)C(=O)CCC1CCN(C(=O)c2ccco2)CC1 | 1.04 | 
CN[C@H]1C[C@H]2c3cc(Oc4ccccc4C)ccc3CCN2C(=O)[C@H]1[C@H](C)O | -4.92 | 
CCC(=O)Nc1ccc(C)cc1-c1nc2ccccc2n(Cc2ccccc2)c1=O | 0.727 | 
CC1(C(=O)NS(=O)(=O)c2cccc(F)c2)CCN1C(=O)Cc1cc(F)ccc1F (centres undefined) | 0.531 | 
COCCNc1ncnc2c1c(-c1ccccc1)cn2-c1ccc(C)c(Cl)c1 | -8.2 | 
O=C(Nc1ccccc1-c1nnn(CC(=O)N2CCCc3ccccc32)n1)c1cccc(Cl)c1 |  | 20 µM (active)
COc1ccc2oc(=O)c(C(=O)NCc3ccccn3)cc2c1 |  | 10 µM (active)
CCc1ccc2[nH]c(=O)c(Cc3ccccc3)c(O)c2c1 | 3.85 | 
CCc1nc(Nc2ccc(NC(C)=O)cc2)c2oc3ccccc3c2n1 | 35.9 | 
